In ChEMBL document CHEMBL1201862, “PubChem BioAssay data set” (2004):
In all, about 54,000 sequences went through this assay and about 4,800 (8.9%) were called active. No stated cut-off is given here; in the data, active = GI50 up to about 1.1 µM and inactive = higher. Only a sample is shown. Measured potencies and affinities stand elsewhere.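 Values below derive from 48-hour exposures of cells grown in 96-well plates, with endpoints linearly interpolated between the two concentrations bracketing the appropriate inhibition level. At the GI50, growth is halved.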

Tested on: RPMI-8226
Assay: NCI tumour cell line growth inhibition, 48 h

Substance	GI50 [nM]
[Bis(aminomethyl)diethylsilane]tetrachloroplatinum(IV), CHEMBL2146203	1620
[Bis(aminomethyl)pentamethylenesilane]tetrachloropaltinum(IV), CHEMBL2146204	4530
[Bis(aminomethyl)tetramethylenesilane]dichloropaltinum(II), CHEMBL2146205	9860
[Bis(aminomethyl)dimethylsilane]tetrachloroplatinum(IV), CHEMBL2146190	2110
mu-(1,7-nanodiamine-N,N')bis-(cis-aminedichloroplatimum (II)), CHEMBL2146215	26200
[Bis(aminomethyl)tetramethylenesilane]tetrachloropaltinum(IV), CHEMBL2146189	1100
[Bis(aminomethyl)ethylmethylsilane]tetrachloroplatinum(IV), CHEMBL2146192	1320
cis-Bis[[(trimethylsilyl)methyl]amino]tetrachloroplatinum(IV), CHEMBL2146191	1940
[Bis(aminomethyl)pentamethylenesilane]dichloropaltinum(II), CHEMBL2146202	1920
CISPLATIN, CHEMBL11359	4290
[Bis(aminomethyl)dimethylsilane]dichloroplatinum (II), CHEMBL2146201	12200
